Calls of active or inactive are those of the source. How the source made its calls: active means hit-call score of the fitted dose curve at least 0.9, where 1 is the maximum; inactive means score below 0.9.

40 molecules from PubChem BioAssay (EPA / NIEHS) can be followed below.

A short description of the assay: ATG_VDRE_CIS: Attagene CIS-FACTORIAL HepG2 Assay for human Vitamin D Receptor Element (VDRE) (AID 2282968). The note with it: HepG2 VDRE cis-reporter transcription, actives raise or lower the signal. The protocol: ATG_CIS is a cell-based, multiplexed-readout assay that uses HepG2, a human liver cell line, with measurements taken at 24 hours after chemical dosing in a 24-well plate.ATG_VDRE_CIS is one of 52 assay component(s) measured or calculated from the ATG_CIS assay. It is designed to make measurements of mRNA induction, a form of inducible reporter, as detected with fluorescence intensity signals by Reverse transcription polymerase chain reaction (RT-PCR) and Capillary electrophoresis technology.Data from the assay component ATG_VDRE_CIS was analyzed into 1 assay endpoint. This assay endpoint, ATG_VDRE_CIS, was analyzed with bidirectional fitting relative to DMSO as the negative control and baseline of activity. Using a type of inducible reporter, measures of mRNA for gain or loss-of-signal activity can be used to understand the reporter gene at the transcription factor-level as they relate to the gene VDR. Furthermore, this assay endpoint can be referred to as a primary readout, because this assay has produced multiple assay endpoints where this one serves a reporter gene function. To generalize the intended target to other relatable targets, this assay endpoint is annotated to the nuclear receptor intended target family, where the subfamily is non-steroidal.
Human liver HepG2 cells are transiently transfected with multiple reporter transcription units (MRTUs) in 6-well plates using FuGene 6 reagent (Roche; 3 ml FuGene/1 mg DNA). The MRTU constructs are regulated by a cis-regulating element (promoter). […] A major difference between the CIS and TRANS system is that in CIS activities of endogenous TFs are measured, whereas the TRANS assay evaluates changes in activities of exogenous, chimeric NR-Gal4 proteins. […] At the end of 24 hour incubation, total RNA was isolated using TriZol reagent (Invitrogen). The isolated RNA is then reverse-transcribed using oligo(dT) primer and Mo-MLV reverse transcriptase (Invitrogen) with DNAse I (Ambion) treatment for 30 min. The one-tenth of the produced cDNA was amplified by PCR using Taq DNA polymerase (Invitrogen) and two reporter sequence-specific primers. The PCR products were fluorescently labeled by primer extension with 6-arboxyfluorescein (6-FAM) 5'-labeled reporter sequence-specific primer (2 min at 95 C, 20 s at 68 C and 10 min at 72 C) and these products were digested with 5U of HpaI (New England Biolabs) for 2h at 37 C. The fragments were purified using Qiaquick PCR columns (Qiagen), analyzed on an ABI 3130xL genetic analyzer (Applied Biosystems) with peak positions identified by using a set of X-rhodamine (ROX)-labeled MapMarker1000 molecular weight standards (BioVentures). The raw capillary electrophoresis data was processed using Attagraph software (Attagene).
For `[O-][n+]1ccc(Cl)cc1`, the result was inactive. Still for that read-out and setting: the value for `C1=CCC=C1` was “inactive”; that for `NC(=O)c1ccc([N+](=O)[O-])cc1Cl` was “inactive”; that for `Nc1ccc(S(=O)(=O)Nc2cnc3ccccc3n2)cc1` was “inactive”.

On to `CC(C)=CCOC(=O)c1ccccc1`, for which the outcome was inactive.

One may read the AC50 as the concentration at which the activity in the assay is half-maximal. Regarding `CN(C)c1ccc(C(c2ccccc2)c2ccc(N(C)C)cc2)cc1`, the AC50 is 7.62 µM (active). With `CCC(C)NC(N)=O` (stereo not given), the result was inactive. On the same count and under the same terms, to `CC(C)(Oc1ccc(Cl)cc1)C(=O)O` belongs “inactive”. On to `Cc1ccccc1S(N)(=O)=O`, for which the concentration at half-maximal activity (AC50) is 26.5 µM (active). On to `CCC(=O)OCc1ccc(OC)cc1`, for which the molecule was classed as inactive. For `CCCCCCCC#N`, the result was inactive.

For the molecule `O=C(O)c1nc(Cl)c(Cl)c(Cl)c1Cl`, the outcome was inactive.

Consider `CCOc1ccc2c(c1)C(C)CC(C)(C)N2` (stereo not given), for which the half-maximal activity concentration (AC50) is 34 µM (active). On to `Clc1ccc(Sc2cc(Cl)c(Cl)cc2Cl)cc1`, for which the outcome was inactive.

With `O=C1NC(=O)C2CC=CCC12` (stereo not given), the result was inactive.

On to `COc1cccc(OC)c1C(=O)O`, for which the molecule was classed as inactive. Still for that read-out and setting: to `CC/C=C\CCCCCO` belongs “inactive”; to `O=C(O)Cc1c[nH]c2ccccc12`, “inactive”; to `c1cc[c]([Bi]([c]2ccccc2)[c]2ccccc2)cc1`, “inactive”.

As for `F[B-](F)(F)F`, the outcome was inactive. In the case of `C=CCOC(=O)C(=C)C`, the molecule was called inactive. Turning to `COCCCN`, the molecule was classed as inactive.

Take `CCCC(=O)OC`: the molecule was classed as inactive.

`CC/C=C\CCO`: the outcome was inactive. On the same count and under the same terms, to `O=C(O)/C=C/C(=O)O` belongs “inactive”; to `C=C1CC[C@H]2C[C@@H]1C2(C)C`, “inactive”; to `CCCCCCC1CCCC(=O)O1` (stereo not given), “inactive”. On the same count and under the same terms, the value for `CC/C=C\CC1=C(C)CCC1=O` was “inactive”. As to `CN(C)Cc1cc(C(C)(C)C)c(O)c(C(C)(C)C)c1`, the call was inactive. For the molecule `CC(C)CC(=O)CC(C)C`, the result was inactive. Still for that read-out and setting: to `O=[N+]([O-])c1ccccc1C(F)(F)F` belongs “inactive”; to `CC(C)(C)NC(=O)[C@@H]1CN(Cc2cccnc2)CCN1C[C@@H](O)C[C@@H](Cc1ccccc1)C(=O)N[C@H]1c2ccccc2C[C@H]1O`, “inactive”. Same read-out and setting: the value for `CCO[Si](OCC)(OCC)c1ccccc1` was “inactive”; that for `CCCc1c(OCCCCc2nn[nH]n2)ccc(C(C)=O)c1O` was “inactive”. Consider `O=C(C(=O)c1ccccc1)c1ccccc1`, for which the molecule was classed as inactive. In the case of `CCCCNC(N)=O`, the molecule was called inactive.

In the case of `CC/C=C/CCO`, the molecule was classed as inactive. The same measure, in the same setting: to `O=C(c1ccccc1)c1ccccc1O` belongs “inactive”; to `CCCCCCCCCCC1CO1` (stereo not given), “inactive”.

With `CCCCCCCCCCCCCCCCCC[N+](C)(C)C`, the AC50 is 6.1 µM (active).
